# Results filed as inconclusive are left out. Values without a mark were called inactive. The call rests on the fitted dose curve; in most records, active means well fitted cell-killing curve with a large enough effect; inconclusive means small, poorly fitted or top-dose-only effect; inactive means no such curve, though single readings can be large or run the other way.
# Test: qHTS of pediatric cancer cell lines to identify multiple opportunities for drug repurposing: Primary screen for SJ-GBM2 cells (AID 1347091);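 further: plate controls were DMSO neutral control for no effect and bortezomib for full effect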
# Details: SJ-GBM2 viability, CellTiter-Glo luminescence, 48 h; series mostly up to 46 µM; activity change, negative = cytotoxic: at the top concentration
# Procedure, shortened: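 Eight- or eleven-point concentration series, 48 h treatment at 37 degrees C in growth media; readout CellTiter-Glo luminescence. Potency and efficacy were taken from the concentration-response curves.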
row,Structure (SMILES),"activity change, negative = cytotoxic"
1,CN(C)CCN1C(=O)c2ccccc2N(C)c2ccccc21,4.58%
2,NCCNc1cccc2ccccc12,12.5%
3,CCCCCCCC/C=C\CCCCCCCCN,15.3%
4,COc1ccc2c(c1)c1c3n2CCN(C)C3=NCC1,-0.68%
5,Cc1c(-c2ccccc2)oc2c(C(=O)OCCN3CCCCC3)cccc2c1=O,8.1%
6,CC[N+](C)(CC)CCOC(=O)C(O)(c1ccccc1)C1CCCCC1 (configuration not stated),4.89%
7,CC(=O)N[C@@H](CCC(=O)O)C(=O)O,26.8%
8,Cc1cc(NS(=O)(=O)c2ccc(N)cc2)nc(C)n1,21.1%
9,O=C(O)C1(C(=O)O)CCC1.[NH2-].[NH2-].[Pt+2],12.2%
10,CC1(COc2ccc(CC3SC(=O)NC3=O)cc2)CCCCC1 (configuration not stated),-4.92%
11,Cc1ccc(S(=O)(=O)NC(=O)NC2CCCC2)cc1,9.48%
12,CCOc1cc(OCC)c(C(=O)CCC(=O)O)cc1OCC,31.5%
13,COc1ccc(/C=N/NC(=O)c2ccncc2)cc1OC,15.2%
14,N=C(N)N1CCc2ccccc2C1,1.07% [at 4.84 µM]
15,Cc1cc(C)cc(OCC2CNC(=O)O2)c1 (configuration not stated),8.16%
16,CC(C)(C)NC[C@H](O)COc1cccc2c1CCCC2=O,10.9%
17,O=C(Nc1cccc(C2=NCCN2)c1)Nc1cccc(C2=NCCN2)c1,21.6% [at 16.1 µM]
18,CCCCCCCCCCCCCCCCO,8.67%
19,CCOC(=O)Nc1ccc2c(c1)N(C(=O)CCN1CCOCC1)c1ccccc1S2,2.27%
20,NS(=O)(=O)c1cc(C(=O)O)cc(N2CCCC2)c1Oc1ccccc1,4.45%
21,CC(CNC1CCCCC1)OC(=O)c1ccccc1 (configuration not stated),-3.6%
22,CCCCN1C[C@H](O)[C@@H](O)[C@H](O)[C@H]1CO,5.24%
